Compound activity: PubChem BioAssay, National Center for Advancing Translational Sciences (NCATS)
D1 PAM: enhances dopamine response at the human D1 receptor; P21728; HEK293 TREx D1 cells, calcium flux, dopamine EC20 potentiation; potentiation, % at 10 µM; 360,000 compounds, 0.036% hits; AID 504651; in the data active means potentiation above about 30%
Target sequence (P21728 whole entry, looked up): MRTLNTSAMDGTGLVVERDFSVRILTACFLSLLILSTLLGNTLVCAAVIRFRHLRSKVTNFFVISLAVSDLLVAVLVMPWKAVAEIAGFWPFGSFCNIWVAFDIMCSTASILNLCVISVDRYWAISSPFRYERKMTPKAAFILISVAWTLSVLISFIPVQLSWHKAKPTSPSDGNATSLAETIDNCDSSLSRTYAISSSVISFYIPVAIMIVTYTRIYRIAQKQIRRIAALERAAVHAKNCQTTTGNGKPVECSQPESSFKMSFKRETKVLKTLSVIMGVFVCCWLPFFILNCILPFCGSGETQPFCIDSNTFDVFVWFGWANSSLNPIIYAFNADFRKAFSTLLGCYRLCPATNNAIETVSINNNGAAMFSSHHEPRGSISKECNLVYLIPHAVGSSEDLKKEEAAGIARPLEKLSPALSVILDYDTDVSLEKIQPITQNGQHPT
LDHA inh: LDHA (human) enzyme inhibition. purified LDHA, NADH/diaphorase-resazurin fluorescence; stronger effect = lower value. 480,000 compounds, 0.15% hits. activity change, % (values are at about 110 or 230 µM). AID 1347041; in the data active means activity change below about -30%
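Human LDH5 (2 nM) was incubated with 0.06 mM NADH and 0.2 mM pyruvate for 5 min at room temperature in Tris pH 7.4. Remaining NADH was coupled through diaphorase/resazurin, and resorufin fluorescence was read at 0 and 20 min.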
D1 antagonist: antagonists of human D1 dopamine receptor; P21728; HEK293 TREx D1 cells, calcium flux, dopamine EC80; stronger effect = lower value; activity change, negative = inhibition, % at 10 µM; 360,000 compounds, 3.2% hits; in the data active means activity change below about -30%
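Cells carrying a force-coupled, tetracycline-inducible human D1 receptor report calcium flux. Each well gets a 10 s baseline, compound with 180 s monitoring, then an EC80 dopamine stimulus with a second 180 s kinetic read.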
TRHR PAM: TRH receptor (human) allosteric enhancement; 360,000 compounds, 0.66% hits; TRHR cells, fluo-8 calcium fluorescence, EC20 TRH enhancement; enhancement, % at 2 µM; P34981; in the data active means enhancement above about 30%
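TRHR-expressing cells loaded with fluo-8 calcium dye were read kinetically (ex 480/em 530) during compound addition, then stimulated with an EC20 of TRH (10 nM final). Enhancement of the Gq-mediated intracellular calcium response was scored.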
D1 ag: agonists of human D1 dopamine receptor; P21728; HEK293 T-REx D1 cells, calcium flux, agonist mode; activation, % at 2 µM; 360,000 compounds, 1% hits; AID 504660
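Inducible HEK293 T-REx D1 cells, force-coupled to calcium signalling, were plated at 4000 cells/well with tetracycline and held overnight at 30 C. After no-wash calcium dye loading, compound-evoked calcium rise over 180 s flagged agonists.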
TRHR ag: TRH receptor (human) agonism; P34981; TRHR cells, calcium flux fluo-8, FDSS agonist mode; activation, % at 2 µM; 360,000 compounds, 0.18% hits
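Agonist-mode FDSS calcium read (Ex 480/Em 530, 1 s cycles) in 1536-well TRHR cells with fluo-8 dye, after 10-cycle baseline and 23 nL compound addition; TRH at EC20 (10 nM final) added afterwards for the enhancer phase.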
A number is an active result; ! = not active in a repeat. Hits are enriched below; roughly 3.6% of the tested compounds scored in any of these assays. Unless noted, no stated cut-off is given here; in the data, active means activation above about 30%; inactive means the rest.

How did COC(=O)c1cc(NC(=O)Nc2cccc(Cl)c2)ccc1Cl do in these assays?
D1 PAM: inactive; LDHA inh: inactive; D1 antagonist: -41; TRHR PAM: inactive; D1 ag: inactive; TRHR ag: inactive

How did O=C(Nc1cccc(Br)c1)c1cc(-c2ccc3c(c2)OCCO3)on1 do in these assays?
D1 PAM: inactive; LDHA inh: inactive; D1 antagonist: -41; TRHR PAM: inactive; D1 ag: inactive; TRHR ag: inactive

How did O=C(NCCCCNC(=O)c1ccc(Br)cc1)c1ccc(Br)cc1 do in these assays?
D1 PAM: inactive; LDHA inh: inactive; D1 antagonist: -33.1; TRHR PAM: inactive; D1 ag: inactive; TRHR ag: inactive

What do the screens show for `Cc1ccsc1/C=C/c1n[nH]c(=O)c(C#N)c1C`?
D1 PAM: inactive; LDHA inh: inactive; D1 antagonist: -33; TRHR PAM: inactive; D1 ag: inactive; TRHR ag: inactive

Results for CCOC(=O)c1sc(NC(=O)c2cccc(S(=O)(=O)N3CCN(C)CC3)c2)cc1C ?
D1 PAM: inactive; LDHA inh: inactive; D1 antagonist: -35.4; TRHR PAM: inactive; D1 ag: inactive; TRHR ag: inactive

Results for Cc1cccc(-n2c(O)c(/C=N/NC(=O)c3ccccc3Cl)c3ccccc3c2=O)n1 ?
D1 PAM: inactive; LDHA inh: inactive; D1 antagonist: inactive; TRHR PAM: inactive; D1 ag: inactive; TRHR ag: inactive

What do the screens show for `CCN(CC)c1ccc(S(=O)(=O)N2CCOCC2)cc1NC(=O)CN1C(=O)NC2(CCCC2)C1=O`?
D1 PAM: inactive; LDHA inh: inactive; D1 antagonist: inactive; TRHR PAM: inactive; D1 ag: inactive; TRHR ag: inactive

What do the screens show for `COc1ccc(C2C(C(C)=O)=C(C)N=c3s/c(=C\c4ccco4)c(=O)n32)c(OC)c1` (stereo unspecified)?
D1 PAM: inactive; LDHA inh: inactive; D1 antagonist: inactive; TRHR PAM: inactive; D1 ag: inactive; TRHR ag: inactive

Results for CCc1ccc(CN2CCC(C(=O)Nc3ccc(Oc4ccccc4)nc3)CC2)o1 ?
D1 PAM: inactive; LDHA inh: inactive; D1 antagonist: inactive; TRHR PAM: inactive; D1 ag: 37; TRHR ag: inactive

How did CCCCN(C)S(=O)(=O)c1ccc(C(=O)Nc2sc3c(c2C(=O)OCC)CCN(C(C)C)C3)cc1 do in these assays?
D1 PAM: inactive; LDHA inh: inactive; D1 antagonist: inactive; TRHR PAM: inactive; D1 ag: inactive; TRHR ag: inactive

How did Cc1cc(CNC(=O)CC2C(=O)NCCN2CC(C)(C)C)nn1C (stereo unspecified) do in these assays?
D1 PAM: inactive; LDHA inh: inactive; D1 antagonist: -38.9; TRHR PAM: inactive; D1 ag: inactive; TRHR ag: inactive

How did CN1N=C2c3ccccc3CCC2C1c1ccc(C(F)(F)F)cc1 (stereo unspecified) do in these assays?
D1 PAM: inactive; LDHA inh: inactive; D1 antagonist: -82; TRHR PAM: inactive; D1 ag: inactive; TRHR ag: inactive

Results for CCC(C)[C@H](NC(=O)Nc1cccc(Cl)c1)C(=O)O (stereo partly specified) ?
D1 PAM: inactive; LDHA inh: inactive; D1 antagonist: inactive; TRHR PAM: inactive; D1 ag: 31; TRHR ag: inactive

Results for CC[n+]1ccc2cc(OC)c(OC)cc2c1Cc1ccc(OC)c(OC)c1 ?
D1 PAM: inactive; LDHA inh: inactive; D1 antagonist: -49; TRHR PAM: inactive; D1 ag: inactive; TRHR ag: inactive

What do the screens show for `CNc1c(NC(=O)c2ccccc2Br)c(=O)oc2ccccc12`?
LDHA inh: inactive

Results for CC(C)CC(=O)NCc1nc2cccnc2n1Cc1ccccc1 ?
D1 PAM: inactive; LDHA inh: inactive; D1 antagonist: inactive; TRHR PAM: inactive; D1 ag: inactive; TRHR ag: inactive

What do the screens show for `CCCCCCCCOc1ccc(-c2ccc(CCCCCCCC)cn2)cc1F`?
LDHA inh: inactive

How did CCc1nc2ccc(C(=O)NCCCN3CCN(c4ccccc4F)CC3)cc2nc1CC do in these assays?
D1 PAM: inactive; LDHA inh: inactive; D1 antagonist: -32; TRHR PAM: inactive; D1 ag: inactive; TRHR ag: inactive

What do the screens show for `CCN1CCN(CCNC(=O)c2ccc3nc(-c4ccccc4)c(-c4ccccc4)nc3c2)CC1`?
LDHA inh: inactive

What do the screens show for `CC1(C)CC(CCN2CCCCC2)(c2cccc(C(F)(F)F)c2)CCO1` (stereo unspecified)?
LDHA inh: inactive

Results for O=C(COC(=O)c1ccc([N+](=O)[O-])s1)Nc1ccc(F)cc1 ?
D1 PAM: inactive; LDHA inh: inactive; D1 antagonist: -38; TRHR PAM: inactive; D1 ag: inactive; TRHR ag: inactive

What do the screens show for `CC(NC(=S)Nc1ccc(OC(F)F)c(Cl)c1)C(C)(C)C` (stereo unspecified)?
D1 PAM: inactive; LDHA inh: inactive; D1 antagonist: -88; TRHR PAM: inactive; D1 ag: inactive; TRHR ag: inactive

What do the screens show for `Cc1ccc2c(c1)C1CC(c3ccccc3Cl)=NN1C1(CCN(S(C)(=O)=O)CC1)O2` (stereo unspecified)?
LDHA inh: inactive

How did CC(=O)Nc1ccc(NC(=O)CCC(=O)OCC(=O)c2cccc([N+](=O)[O-])c2)cc1 do in these assays?
D1 PAM: inactive; LDHA inh: inactive; D1 antagonist: -67; TRHR PAM: inactive; D1 ag: inactive; TRHR ag: inactive

What do the screens show for `COCCNC(=O)c1ccc2snnc2c1`?
D1 PAM: inactive; LDHA inh: inactive; D1 antagonist: inactive; TRHR PAM: inactive; D1 ag: inactive; TRHR ag: inactive

What do the screens show for `CC1Cc2cc(/C(O)=C3/C(=O)C(=O)N(CCN4CCOCC4)C3c3ccc(C(C)C)cc3)ccc2O1` (stereo unspecified)?
D1 PAM: inactive; LDHA inh: inactive; D1 antagonist: inactive; TRHR PAM: inactive; D1 ag: inactive; TRHR ag: inactive

What do the screens show for `CC(C)(C)c1ccc(-n2ncc3c2CCCC3NC(=O)CCN2CCCCC2=O)cc1` (stereo unspecified)?
D1 PAM: inactive; LDHA inh: inactive; D1 antagonist: inactive; TRHR PAM: inactive; D1 ag: inactive; TRHR ag: inactive

How did COCCn1c(C)cc(O)c(C(c2ccccc2OC)N2CCN(c3ccccc3)CC2)c1=O (stereo unspecified) do in these assays?
D1 PAM: inactive; LDHA inh: inactive; D1 antagonist: inactive; TRHR PAM: 45; D1 ag: inactive; TRHR ag: inactive

Results for O=C(Oc1ccc2cc(-c3ccc(Cl)cc3)c(=O)oc2c1)N1CCOCC1 ?
LDHA inh: inactive

Results for Cn1c(=O)c2c(-c3cccc(Br)c3)[nH]cc2n(C)c1=O ?
LDHA inh: inactive

What do the screens show for `CCc1ccc2oc(C(=O)Nc3nonc3CC)c(C)c2c1`?
D1 PAM: inactive; LDHA inh: inactive; D1 antagonist: -38!; TRHR PAM: inactive; D1 ag: inactive; TRHR ag: inactive

How did COc1cccc(CNC(=O)C2CCC(CNS(=O)(=O)c3cccc4nsnc34)CC2)c1 (stereo unspecified) do in these assays?
D1 PAM: inactive; LDHA inh: inactive; D1 antagonist: -40.6; TRHR PAM: inactive; D1 ag: inactive; TRHR ag: inactive

What do the screens show for `O=C(CCC1CCCCC1)Nc1ccc(Nc2ccccc2)cc1`?
LDHA inh: inactive

What do the screens show for `O=c1cc(-c2ccccc2Cl)oc2c(NS(=O)(=O)c3cc(Cl)cc(Cl)c3O)ccc(O)c12`?
D1 PAM: inactive; LDHA inh: inactive; D1 antagonist: -51.6; TRHR PAM: inactive; D1 ag: 82.0; TRHR ag: inactive
